Screening data (PubChem)
Pf growth 96h – P. falciparum growth inhibition at 96 hour, primary screen for plastid delayed-death inhibitors | AID 504834 | Potency, µM (highest dose often 28.7 µM), without a hit: at the top dose activity change, negative = inhibition, most hits filed as inhibitors | P. falciparum luciferase reporter growth, 96 h | 6.9% of 320,000 active; also: % is scaled to controls: 0 for no effect and ±100 for the full control effect
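Readout is luminescence from an integrated firefly luciferase in P. falciparum. Red cells, 2% hematocrit and 0.05% parasitemia final, were cultured with compound through two parasite generations (96 hours) at 37 C, 5% CO2.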
Pf growth 48h – inhibits P. falciparum growth in the first generation, 48 h; AID 504832; P. falciparum luciferase growth in erythrocytes, 48 h; Potency, µM (top dose mostly 28.7 µM), inactives show at the highest dose activity change, negative = inhibition, actives largely listed as inhibitors; 5.9% of 310,000 active; also: % is scaled to controls: 0 for no effect and ±100 for the full control effect
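Growth was read as firefly luciferase luminescence after a 48 h, 37 C, 5% CO2 exposure of compounds to reporter-bearing P. falciparum cultures (0.1% parasitemia, 2% hematocrit final) in Albumax-supplemented RPMI 1640.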
SARS PLP yeast – inhibitors of SARS-CoV papain-like protease in yeast. AID 485353. 0.19% of 330,000 active. Potency, µM (doses to about 32.9 µM), for the others: top-dose activity, positive = growth rescue, hits mostly activators. S. cerevisiae expressing SARS-CoV PLpro, growth rescue; calls by dose curve; also: 0% is about no effect; nearly all actives have a fitted effect of over 55% in size
Sm TGR inh – inhibitors of Schistosoma mansoni thioredoxin glutathione reductase; Q962Y6; purified TGR, DTNB reduction, TNB absorbance 405 nm; Potency, µM (titrated, usually from 114 µM), without a hit: at the top dose activity change, negative = inhibition, usual class: inhibitors; 3% of 360,000 active; AID 485364; also: % is scaled to controls: 0 for no effect and ±100 for the full control effect; nearly all actives have a fitted effect of over 60% in size
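Kinetic colorimetric format: TGR-catalysed, NADPH-driven DTNB reduction monitored via TNB absorbance. Enzyme dispensed at 20 nM; compound exposure 15 min at room temperature before reaction start.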
Numbers without * were called inactive; ? = inconclusive; . = not tested or not shown. Only some compounds are listed: those with a hit (about 12% of all), similar ones and a draw of the others. Unless noted, calls follow the shape of the dose curve; as a rule, active = well fitted curve in the direction sought with a large enough effect; inconclusive = small, poorly fitted or top-dose-only effect, or another doubt; inactive = no such curve, though single readings can be large; an effect the other way counts as inactive or inconclusive. Potency is read from the fitted curve at half-maximal effect.

SMILES	Pf growth 96h	Pf growth 48h	SARS PLP yeast	Sm TGR inh
CC(/C=C/c1ccc2c(c1)OCO2)=N/NC(=O)c1ccncc1	0%	-11%	0%	-4%
COc1ccc(-c2cc(-c3cccs3)c(C#N)c(SCC(=O)NCc3ccccc3OC)n2)cc1	10µM*	2.3µM*	4%	0%
CC(C)(C)c1ccc(C(=O)NCCNC(=O)c2ccco2)cc1	-35%	5%	1%	-16%
CCc1ccc(NC(=O)CSc2ccc3nc(-c4ccc(OC)cc4)cn3n2)cc1	.	.	.	9%
CCCCC(=O)NC(NC(=S)N1CCOCC1)C(Cl)(Cl)Cl (stereo not drawn)	.	8.3µM*	-2%	5%
COc1ccc(N=C2SC(CC(=O)Nc3ccccc3)C(=O)N2CCc2ccccn2)cc1 (stereo not drawn)	15µM*	?	1%	-2%
Cc1nc(CS(=O)c2ccccc2)cc(N2CCOCC2)n1 (stereo not drawn)	8.3µM*	?	0%	-27%
CC1CCN(c2ccc(NC(=O)Cc3ccccc3)cc2)CC1	?	19%	0%	0%
Cc1cccc(NC(=O)CSc2nnc(-c3ccco3)c(-c3ccco3)n2)c1C	-7%	-28%	-1%	3.5µM*
c1ccc(C2[C@H]3CN(CC4CCCCC4)[C@H](c4ccccc4)C34CC2(c2cccnc2)C4)cc1 (stereo partly drawn)	?	4.1µM*	-2%	45µM*
O=c1c(Cc2ccc(Cl)cc2Cl)c(O)ccn1Cc1ccc(Cl)cc1	?	4.1µM*	-25%	5%
CCOC(=O)[C@H]1[C@H]2COc3ccccc3[C@@H]2N2C(=O)c3ccc(Cl)cc3NC(=O)[C@@]12C	?	?	-1%	0%
CCN(CC)S(=O)(=O)c1ccc(C(=O)NCc2ccc3[nH]c4c(c3c2)CCCC4)cc1	12µM*	?	-10%	-16%
CCN(CC)S(=O)(=O)c1ccc(C(=O)Nc2nc3c(Cl)cc(Cl)cc3s2)cc1	.	.	.	1%
Cc1ccc(C)c(NC(=S)N2CCC(NC(=O)c3ccc(F)cc3)CC2)c1	5%	-6%	-3%	-3%
O=C(CC1C(=O)NCCN1Cc1c(F)cccc1Cl)NCCCOc1cccnc1 (stereo not drawn)	15µM*	-16%	0%	-15%
COC(=O)c1sc(N2C(=O)c3oc4ccccc4c(=O)c3C2c2ccc(O)cc2)nc1C (stereo not drawn)	.	.	.	-10%
CCCCCC(=O)N[C@@H](c1ccccc1)[C@@H](O)C(=O)O[C@H]1C[C@@]2(O)[C@@H](OC(=O)c3ccccc3)C3[C@](C)(C(=O)[C@H](OC(C)=O)C(=C1C)C2(C)C)[C@@H](O)C[C@H]1OC[C@@]31OC(C)=O (stereo partly drawn)	?	?	0%	0%
CC(C)CNS(=O)(=O)c1ccccc1C(=O)N1CCCCC1	87%	0%	-1%	6%
CCOc1ccc(CNC(=O)Cn2nc(C)c3sc4ccccc4c3c2=O)cc1	.	.	.	-18%
Cc1ccc(Nc2nnc(C)c(=O)[nH]2)cc1	6%	?	0%	4%
Cc1ccc(CNC(=O)C2CCC(=O)N(CCc3ccc(Cl)cc3)C2)cc1 (stereo not drawn)	9.3µM*	-12%	3%	8%
COc1ccc(CCNCC2C(Oc3ccc(Cl)cc3)C(=O)N2c2ccccc2C)cc1OC (stereo not drawn)	?	?	-1%	2%
Cn1c(SCc2ccc(Cl)cc2)nnc1C1CC1	4%	23%	0%	-12%
C=CCOc1ccc(C2/C(=C(\O)c3ccc4c(c3)CC(C)O4)C(=O)C(=O)N2CCN2CCOCC2)cc1OCC (stereo not drawn)	3%	-16%	-2%	40µM*
SMILES	Pf growth 96h	Pf growth 48h	SARS PLP yeast	Sm TGR inh
COc1cccc(Nc2ccc(-n3ccnc3)nn2)c1	66%	?	0%	4%
Cc1cnc(C)c(N2CCN(Cc3nc(-c4cccc(F)c4F)oc3C)CC2)n1	?	?	0%	35µM*
COc1ccccc1CN1CCC(n2nccc2NC(=O)CCOc2ccccc2)CC1	16%	-16%	1%	1%
Cc1cccc(NC(=O)CSc2nnc(CNC(=O)c3ccc(S(=O)(=O)N(C)C)cc3)n2-c2ccccc2)c1	?	?	-6%	1%
Cc1ccc(Cl)cc1N1CCN(CCCNC(=O)Cn2ncc3c([nH]c4ccccc43)c2=O)CC1	.	.	.	-2%
CCn1c(=O)c(C(=O)CN(C)CC(=O)Nc2ccccc2Br)c(N)n(Cc2ccccc2)c1=O	?	10µM*	2%	5%
COc1ccc([C@H]2CC(=O)C=C(c3ccc(F)cc3OCc3ccccc3)C2)cc1	-21%	?	5%	-4%
CCN(CC)c1ccc(S(=O)(=O)N2CCCCC2)cc1NC(=O)C1CSC2(C)CCC(=O)N12 (stereo not drawn)	?	12µM*	2%	10%
O=C(C1CCC(Cn2c(=S)[nH]c3ccccc3c2=O)CC1)N1CCN(c2ccccn2)CC1 (stereo not drawn)	12µM*	0%	-4%	-1%
Cc1cc(C)cc(OC(=O)c2cc(-c3ccc(Cl)cc3)on2)c1	.	.	.	6%
Cc1ccccc1CS(=O)(=O)Cc1ccc(C(=O)NCc2ccco2)o1	64%	-12%	3%	56µM*
O=C(COC(=O)C1CC2C=CC1C2)Nc1ccc([N+](=O)[O-])cc1 (stereo not drawn)	.	.	-29%	.
COc1ccc(NC(=O)c2ccc(NC(=O)CCS(=O)(=O)c3cccs3)cc2)cc1Cl	.	.	.	4%
O=C(C1CCCN1S(=O)(=O)c1ccc(Cl)cc1)N1CCCCC1 (stereo not drawn)	31%	1%	2%	5%
CC1=C(C(=O)OC(C)C)C(c2ccc(Cl)cc2)n2c(s/c(=C\c3ccc(OCC(=O)O)cc3)c2=O)=N1 (stereo not drawn)	7.4µM*	12µM*	1%	-14%
O=C(COC(=O)c1ncc(Cl)c(Cl)c1Cl)NC(=O)c1ccccc1	31%	33%	3%	6%
CCCNc1c(NC(=O)COc2ccc(Cl)cc2)c(=O)oc2ccccc12	?	0.066µM*	1%	-8%
Cc1ccc(NC(=O)c2ccc3snnc3c2)cc1Cl	.	.	.	-3%
CN(C)S(=O)(=O)c1ccc(C(=O)Nc2ccccc2C(=O)O)cc1	13µM*	-12%	-29%	2%
S=C(Nc1ccc(Cc2ccncc2)cc1)Nc1cccc(Cl)c1	13µM*	16%	-3%	?
Cc1cccc(C)c1NC(=O)CCCSc1nnc(-c2ccc(F)cc2)n1-c1ccccc1	12µM*	-14%	11%	0%
Cc1ccc(C2C3=C(CC(C)(C)CC3=O)N(CCN3CCOCC3)C3=C2C(=O)CC(C)(C)C3)cc1	?	12µM*	-3%	3%
CCn1c(=O)n(-c2ccc(Cl)cc2)c(=O)c2c3c(sc21)COC(C)(C)C3	7.4µM*	?	-3%	2%
CCOC(=O)c1ccccc1NC(=O)CSc1nnc(COc2ccccc2C)n1C	?	13µM*	-2%	5%
Cc1cccc(NC(=O)CSc2nnc(CNC(=O)c3ccc(S(=O)(=O)N(C)C)cc3)n2-c2cccc(C)c2)c1	7.4µM*	?	19%	0%
